Consider eight compounds from PubChem BioAssay (NCATS).

Several values for one entry are separate records, joined by “and”; a condition that tells them apart may be missing. Identical values can stand only once. Records with an inconclusive call do not appear. Activity calls are given as the source filed them. Unless noted, calls come from the whole dose curve.

In experiment [1] the target is Glucocorticoid receptor (Homo sapiens) (UniProt P04150). The experiment in a line: qHTS assay for small molecule agonists of glucocorticoid receptor signaling (AID 588532; active = well fitted curve in the direction sought with a large enough effect in the signal ratio, with a control signal flat; the % refers to the signal ratio;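 note: 100% = dexamethasone at 0.1 µM and 0% = DMSO only wells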). The settings on record: HeLa MMTV-bla, beta-lactamase ratio, agonist, 18 h; stronger effect = higher value; percent of dexamethasone control, DMSO zero. A digest of the protocol: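 Stimulation of a glucocorticoid response element-driven beta-lactamase gene was measured in HeLa cells. Responses were scaled between DMSO basal and 0.1 uM dexamethasone, then fitted for half-maximal stimulation.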
Glucocorticoid receptor (Homo sapiens), sequence (P04150 whole entry, looked up): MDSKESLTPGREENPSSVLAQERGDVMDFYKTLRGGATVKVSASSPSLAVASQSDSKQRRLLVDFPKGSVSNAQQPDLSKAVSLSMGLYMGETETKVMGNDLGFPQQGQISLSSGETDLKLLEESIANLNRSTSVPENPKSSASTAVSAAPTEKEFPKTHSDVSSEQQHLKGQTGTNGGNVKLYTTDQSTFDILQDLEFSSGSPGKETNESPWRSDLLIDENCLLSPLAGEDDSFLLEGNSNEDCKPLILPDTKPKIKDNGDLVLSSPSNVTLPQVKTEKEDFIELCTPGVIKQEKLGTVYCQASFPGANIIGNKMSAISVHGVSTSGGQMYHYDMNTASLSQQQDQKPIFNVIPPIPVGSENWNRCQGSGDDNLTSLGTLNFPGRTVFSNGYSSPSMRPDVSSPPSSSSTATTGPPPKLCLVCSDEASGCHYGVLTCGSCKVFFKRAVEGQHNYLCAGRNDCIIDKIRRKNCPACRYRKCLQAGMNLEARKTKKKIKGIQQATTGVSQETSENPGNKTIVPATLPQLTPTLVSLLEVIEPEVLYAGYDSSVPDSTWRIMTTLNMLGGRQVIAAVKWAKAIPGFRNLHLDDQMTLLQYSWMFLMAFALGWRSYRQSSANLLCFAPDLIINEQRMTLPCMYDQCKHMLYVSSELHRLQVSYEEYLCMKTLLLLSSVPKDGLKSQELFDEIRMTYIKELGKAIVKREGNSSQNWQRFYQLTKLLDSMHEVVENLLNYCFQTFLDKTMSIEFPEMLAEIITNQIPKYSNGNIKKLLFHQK

The nature of experiment [2]: qHTS assay for small molecule antagonists of peroxisome proliferator-activated receptor delta signaling (AID 588535; active = well fitted inhibition curve with a large enough effect in the signal ratio, with a control signal flat, not every such curve was filed as active; the % refers to the signal ratio;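 for max response: cells co-treated with a PPAR-delta agonist as stimulator during compound exposure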). As to conditions: HEK293T PPARd-UAS-bla, beta-lactamase FRET ratio, 18 h; 460 nm channel. Summed up: (§1)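 GeneBLAzer PPAR-delta-UAS-bla HEK293T cells in medium with 2% charcoal/dextran FBS were preincubated 5 hrs at 37 C, then given compounds, incubated 18 hrs at 37 C, and read by CCF4 beta-lactamase fluorescence; IC50 from Hill fits.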
A general note: Quantitative high-throughput screening tests each substance at several concentrations.

Experiment [3] deals with Peroxisome proliferator-activated receptor delta (Homo sapiens) (UniProt Q03181). The experiment is described as above. As to conditions: HEK293T PPARd-UAS-bla, beta-lactamase FRET ratio, 18 h; series mostly up to 76.7 µM. Summed up: as §1
Peroxisome proliferator-activated receptor delta (Homo sapiens), sequence (Q03181 whole entry, looked up): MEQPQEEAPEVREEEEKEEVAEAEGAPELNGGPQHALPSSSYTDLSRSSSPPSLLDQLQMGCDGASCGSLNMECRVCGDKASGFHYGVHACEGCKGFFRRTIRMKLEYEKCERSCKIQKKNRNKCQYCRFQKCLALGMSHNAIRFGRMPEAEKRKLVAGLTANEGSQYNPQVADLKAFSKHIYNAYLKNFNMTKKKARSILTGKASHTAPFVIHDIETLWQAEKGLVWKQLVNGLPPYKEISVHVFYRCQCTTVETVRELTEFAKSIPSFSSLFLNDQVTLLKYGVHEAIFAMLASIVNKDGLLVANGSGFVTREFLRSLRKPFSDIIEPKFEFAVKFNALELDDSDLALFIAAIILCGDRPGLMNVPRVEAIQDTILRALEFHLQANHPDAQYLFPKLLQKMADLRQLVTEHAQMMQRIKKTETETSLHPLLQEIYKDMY
For experiment [4], the target named is Peroxisome proliferator-activated receptor gamma (Homo sapiens) (UniProt P37231). As to the kind of experiment: qHTS assay for small molecule agonists of peroxisome proliferator-activated receptor gamma signaling (AID 588536; active = well fitted curve in the direction sought with a large enough effect in the signal ratio, with a control signal flat, not every such curve was filed as active; the % refers to the signal ratio;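 note: 0% = DMSO basal wells and 100% = rosiglitazone at 2 µM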). The settings on record: HEK293 PPARg-UAS-bla, beta-lactamase ratio, 16 h, percent of rosiglitazone response, DMSO as zero; series mostly up to 76.7 µM. Summed up:
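Ratiometric blue/green fluorescence (405 nm excitation; 460 and 530 nm emission) from CCF4-loaded HEK293 reporter cells serves as signal. Exposure to test compounds lasts 16 h at 37 C in medium containing 1% charcoal/dextran-treated serum.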

Experiment [5] has the same target. The experiment in a line: qHTS assay for small molecule antagonists of peroxisome proliferator-activated receptor gamma signaling (AID 588537; active = well fitted inhibition curve with a large enough effect in the signal ratio, with a control signal flat, not every such curve was filed as active; the % refers to the signal ratio;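 note: reporter cells co-stimulated with 50 nM rosiglitazone agonist during compound treatment; % of control where 0% means no effect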). The settings on record: HEK293 PPARg-UAS-bla, beta-lactamase ratio, antagonist mode; series mostly up to 76.8 µM. Summed up: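 PPAR-gamma-UAS-bla HEK293 cells (3000/well, 1% charcoal/dextran-stripped FBS) were preincubated 6-6.5 h at 37 C, given titrated compounds, then stimulated with 50 nM rosiglitazone for 16 h. Beta-lactamase activity was read with CCF4 dye; IC50 came from Hill fits.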

Experiment [6] deals with Vitamin D3 receptor (Homo sapiens) (UniProt P11473). As to the kind of experiment: qHTS assay for small molecule antagonists of vitamin D receptor signaling (AID 588541).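 Note: receptor activated by calcitriol during compound treatment; % is set by controls: 0 for no effect and ±100 for the full control effect.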 As to conditions: HEK293T VDR-UAS-bla, beta-lactamase ratio, antagonist mode; series mostly up to 76.7 µM. A digest of the protocol: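 VDR-UAS-bla HEK293T cells (2000/well, 2% charcoal-stripped FBS) were treated with titrated compounds plus 1-alpha,25-dihydroxyvitamin D3 (50 nM or 3 nM final) for 16 h at 37 C. CCF4 beta-lactamase fluorescence was read; Hill fits gave IC50.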
Vitamin D3 receptor (Homo sapiens), sequence (P11473 whole entry, looked up): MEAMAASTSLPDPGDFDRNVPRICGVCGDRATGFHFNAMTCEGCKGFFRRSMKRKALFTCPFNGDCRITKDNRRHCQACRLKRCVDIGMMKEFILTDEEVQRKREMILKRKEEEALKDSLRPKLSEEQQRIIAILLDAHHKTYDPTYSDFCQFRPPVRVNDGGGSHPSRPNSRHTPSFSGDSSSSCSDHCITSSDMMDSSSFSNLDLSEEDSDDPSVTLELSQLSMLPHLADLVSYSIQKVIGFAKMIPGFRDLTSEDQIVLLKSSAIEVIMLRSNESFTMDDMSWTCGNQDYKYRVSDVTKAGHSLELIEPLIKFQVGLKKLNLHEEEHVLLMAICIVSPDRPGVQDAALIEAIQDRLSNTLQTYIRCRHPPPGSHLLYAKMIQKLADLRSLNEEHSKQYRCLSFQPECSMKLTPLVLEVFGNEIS

Experiment [7] has the same target. As to the kind of experiment: qHTS assay for small molecule agonists of vitamin D receptor signaling (AID 588543).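 Note: 0% = DMSO basal and 100% = reference agonist control.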 The settings on record: HEK293T VDR-UAS-bla, beta-lactamase ratio, 16 h; series mostly up to 76.8 µM. Summed up: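 Measured: β-lactamase reporter activity (CCF4, 405 nm excitation, 460/530 nm emission) in HEK293T VDR-UAS-bla cells after 16 h compound exposure at 37 °C. Normalization against 50 nM 1α,25-dihydroxyvitamin D3 and DMSO; Hill-fit EC50.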

Experiment [8] in a line: qHTS assay for small molecule agonists of retinoid X receptor alpha signaling (AID 588544).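 For activation: 0% = DMSO basal wells and 100% = reference agonist.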 As to conditions: HEK293T RXRa-UAS-bla, beta-lactamase reporter, 18 h; 530 nm emission.
The target in experiment [9] is Retinoic acid receptor RXR-alpha (Homo sapiens) (UniProt P19793). The description is as above. As to conditions: HEK293T RXRa-UAS-bla, beta-lactamase reporter, 18 h; series mostly up to 76.7 µM.
Retinoic acid receptor RXR-alpha (Homo sapiens), sequence (P19793 whole entry, looked up): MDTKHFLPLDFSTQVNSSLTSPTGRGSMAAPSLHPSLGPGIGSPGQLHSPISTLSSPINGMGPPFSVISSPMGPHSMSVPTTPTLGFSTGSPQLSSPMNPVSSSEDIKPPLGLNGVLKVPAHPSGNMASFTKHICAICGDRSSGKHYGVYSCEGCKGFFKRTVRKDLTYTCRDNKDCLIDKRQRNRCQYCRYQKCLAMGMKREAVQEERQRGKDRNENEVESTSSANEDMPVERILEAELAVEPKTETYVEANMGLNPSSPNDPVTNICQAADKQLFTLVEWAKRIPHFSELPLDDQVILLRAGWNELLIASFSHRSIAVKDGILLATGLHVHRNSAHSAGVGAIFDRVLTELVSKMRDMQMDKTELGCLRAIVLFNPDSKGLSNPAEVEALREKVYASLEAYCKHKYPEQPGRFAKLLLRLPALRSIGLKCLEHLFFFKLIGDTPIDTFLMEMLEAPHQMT
Experiment [10] has as its target Thyroid hormone receptor beta (Homo sapiens) (UniProt P10828). As to the kind of experiment: qHTS assay for small molecule agonists of thyroid hormone receptor beta signaling (AID 588545).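 Note: 0% = DMSO only and 100% = 10 nM T3.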 The settings on record: TR-UAS-bla GripTite HEK 293, beta-lactamase ratio, agonist mode, 18 h, percent of T3 response, DMSO as zero; series mostly up to 76.7 µM. Summed up: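 TR-UAS-bla GripTite HEK 293 cells (2500/well, medium with 2% charcoal/dextran FBS) were treated in agonist mode for 18 h at 37 C, titrated. Beta-lactamase was read by CCF4 ratio after 2 h; normalized to 10 nM T3 (100%) and DMSO, Hill-fitted for EC50 and efficacy.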

The nature of experiment [11]: qHTS assay for small molecule antagonists of retinoid X receptor alpha signaling (AID 588546; active = well fitted inhibition curve with a large enough effect in the signal ratio, with a control signal flat, not every such curve was filed as active; the % refers to the signal ratio;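 note: cells stimulated with 9-cis-retinoic acid as agonist; % is set by controls: 0 for no effect and ±100 for the full control effect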). The settings on record: HEK293T RXRa-UAS-bla, beta-lactamase ratio, antagonist mode; measured here: W530 green channel, cytotoxicity proxy. A digest of the protocol:
(§2)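 Beta-lactamase reporter inhibition, read as CCF4 fluorescence ratio (ex 405, em 460/530 nm) after 2 h at RT. HEK293T UAS-bla cells, 2500/well, were stimulated with 9-cis-RA at 500 or 100 nM final alongside test compound for 18 h at 37 C.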

Experiment [12] has as its target Retinoic acid receptor RXR-alpha (Homo sapiens) (UniProt P19793). Described as above. As to conditions: HEK293T RXRa-UAS-bla, beta-lactamase ratio, antagonist mode. A digest of the protocol: as §2
Experiment [13] addresses Voltage-gated inwardly rectifying potassium channel KCNH2 (Homo sapiens) (UniProt Q12809). As to the kind of experiment: qHTS Assay for Small Molecule Inhibitors of the Human hERG Channel Activity (AID 588834; active = well fitted inhibition curve with a large enough effect;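 note: top concentration of the series differs between compounds; % is set by controls: 0 for no effect and ±100 for the full control effect; lower thallium flux fluorescence means stronger hERG block; nearly all actives have a fitted effect of over 50% in size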). The settings on record: U2OS BacMam hERG, FluxOR thallium flux fluorescence; series mostly up to 92.2 µM. Summed up: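 Blockade is seen as reduced FluxOR thallium-flux fluorescence in U2OS cells expressing hERG from a BacMam construct, in Opti-MEM with 2% FCS. Concentration-response data fitted to the Hill equation for AC50.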

The nature of experiment [14]: qHTS assay for small molecule agonists of the antioxidant response element (ARE) signaling pathway (AID 651741; active = well fitted activation curve with a large enough effect in the signal ratio; the % refers to the signal ratio; note: % of control where 0% means no effect). The settings on record: HepG2 ARE-bla reporter, beta-lactamase FRET ratio, 16 h; series mostly up to 96 µM. Summed up: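 ARE-bla HepG2 cells (beta-lactamase reporter under ARE control) were plated at 2,000 cells/well, preincubated 5 h at 37 C/5% CO2, then treated with DMSO-dissolved compounds for 16 h at 37 C; LiveBLAzer B/G FRET substrate added, fluorescence read after 2 h at room temperature.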

Experiment [15] addresses Glucocorticoid receptor (Homo sapiens) (UniProt P04150). The experiment in a line: qHTS assay for small molecule antagonists of glucocorticoid receptor signaling (AID 588533; active = well fitted inhibition curve with a large enough effect in the signal ratio, with a control signal flat, not every such curve was filed as active; the % refers to the signal ratio;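 note: cells stimulated with 2 nM dexamethasone as agonist; % is set by controls: 0 for no effect and ±100 for the full control effect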). As to conditions: HeLa MMTV-bla, GRE beta-lactamase ratio, antagonist mode, 18 h; series mostly up to 76.8 µM. Summed up: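 Antagonist-mode qHTS: compound titrations added to GRE-bla HeLa cells, then dexamethasone 2 nM final; 18 h, 37 C. CCF4 FRET fluorescence normalized to dexamethasone and DMSO; IC50 from Hill fit.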

In experiment [16] the target is Thyroid hormone receptor beta (Homo sapiens) (UniProt P10828). As to the kind of experiment: qHTS assay for small molecule antagonists of thyroid hormone receptor beta signaling (AID 588547; active = well fitted inhibition curve with a large enough effect in the signal ratio, with a control signal flat, not every such curve was filed as active; the % refers to the signal ratio;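 note: cells stimulated with 0.4 nM T3 agonist during compound exposure; % is set by controls: 0 for no effect and ±100 for the full control effect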). The settings on record: TR-UAS-bla HEK293, beta-lactamase ratio, antagonist mode, 18 h. A digest of the protocol:
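TR-UAS-bla GripTite HEK293 cells in 2% charcoal/dextran FBS medium were preincubated 4 h at 37 C, given compound (0.59 nM to 92 uM) plus 0.4 nM T3 (final) for 18 h, then CCF4 for 2 h at RT; Hill fit gave IC50.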

Experiment [17] can be described thus: qHTS assay for small molecule activators of the p53 signaling pathway (AID 651743; active = well fitted activation curve with a large enough effect in the signal ratio, not every such curve was filed as active; the % refers to the signal ratio; note: % of control where 0% means no effect). As to conditions: HCT-116 p53RE-bla, beta-lactamase FRET ratio, 16 h; stronger effect = higher value. A digest of the protocol:
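p53RE-bla HCT-116 cells with a stably integrated beta-lactamase reporter under p53 response elements were plated, rested 5 hours at 37 C/5% CO2, then exposed to compounds in DMSO for 16 hours at 37 C. LiveBLAzer B/G FRET substrate was read after 2 hours at room temperature.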

The nature of experiment [18]: qHTS assay for small molecule activators of the nuclear factor-kappa B (NF-kB) signaling pathway (AID 651749; active = well fitted activation curve with a large enough effect in the signal ratio; the % refers to the signal ratio; note: % of control where 0% means no effect). The settings on record: NF-kB-bla ME-180 cells, beta-lactamase FRET ratio, 16 h; stronger effect = higher value. Summed up:
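ME-180 cells stably carrying a beta-lactamase reporter under an NF-kB response element were exposed to compound or DMSO vehicle for 16 hr at 37C, 5% CO2. Pathway activation was read by FRET, since reporter expression disrupts FRET.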

Peroxisome proliferator-activated receptor gamma (Homo sapiens), sequence (P37231 whole entry, looked up): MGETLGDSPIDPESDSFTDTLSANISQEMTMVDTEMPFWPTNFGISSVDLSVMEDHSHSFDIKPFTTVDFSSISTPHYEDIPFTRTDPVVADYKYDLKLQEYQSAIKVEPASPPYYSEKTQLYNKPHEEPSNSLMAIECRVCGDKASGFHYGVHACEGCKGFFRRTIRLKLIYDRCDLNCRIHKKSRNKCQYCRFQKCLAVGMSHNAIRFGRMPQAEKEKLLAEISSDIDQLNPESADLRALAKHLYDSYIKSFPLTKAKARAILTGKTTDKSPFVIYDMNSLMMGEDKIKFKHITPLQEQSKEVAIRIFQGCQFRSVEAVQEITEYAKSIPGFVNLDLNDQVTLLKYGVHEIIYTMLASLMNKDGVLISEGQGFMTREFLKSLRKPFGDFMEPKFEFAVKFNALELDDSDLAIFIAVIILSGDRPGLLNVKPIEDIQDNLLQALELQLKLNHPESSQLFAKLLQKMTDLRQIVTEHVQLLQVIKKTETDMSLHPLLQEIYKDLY
Thyroid hormone receptor beta (Homo sapiens), sequence (P10828 whole entry, looked up): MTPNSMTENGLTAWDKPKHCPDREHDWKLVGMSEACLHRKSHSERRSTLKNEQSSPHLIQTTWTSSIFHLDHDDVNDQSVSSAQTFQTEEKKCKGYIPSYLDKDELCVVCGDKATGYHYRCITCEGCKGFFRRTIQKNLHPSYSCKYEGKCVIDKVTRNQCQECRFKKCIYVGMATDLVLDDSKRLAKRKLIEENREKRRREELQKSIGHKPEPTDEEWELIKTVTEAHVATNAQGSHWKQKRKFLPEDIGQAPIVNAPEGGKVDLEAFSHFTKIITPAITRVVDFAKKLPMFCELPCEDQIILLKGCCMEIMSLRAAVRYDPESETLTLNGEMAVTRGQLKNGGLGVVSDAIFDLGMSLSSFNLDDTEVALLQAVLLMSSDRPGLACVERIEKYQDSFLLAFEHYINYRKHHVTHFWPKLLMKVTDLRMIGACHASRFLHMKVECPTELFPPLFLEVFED
Voltage-gated inwardly rectifying potassium channel KCNH2 (Homo sapiens), sequence (Q12809 whole entry, looked up): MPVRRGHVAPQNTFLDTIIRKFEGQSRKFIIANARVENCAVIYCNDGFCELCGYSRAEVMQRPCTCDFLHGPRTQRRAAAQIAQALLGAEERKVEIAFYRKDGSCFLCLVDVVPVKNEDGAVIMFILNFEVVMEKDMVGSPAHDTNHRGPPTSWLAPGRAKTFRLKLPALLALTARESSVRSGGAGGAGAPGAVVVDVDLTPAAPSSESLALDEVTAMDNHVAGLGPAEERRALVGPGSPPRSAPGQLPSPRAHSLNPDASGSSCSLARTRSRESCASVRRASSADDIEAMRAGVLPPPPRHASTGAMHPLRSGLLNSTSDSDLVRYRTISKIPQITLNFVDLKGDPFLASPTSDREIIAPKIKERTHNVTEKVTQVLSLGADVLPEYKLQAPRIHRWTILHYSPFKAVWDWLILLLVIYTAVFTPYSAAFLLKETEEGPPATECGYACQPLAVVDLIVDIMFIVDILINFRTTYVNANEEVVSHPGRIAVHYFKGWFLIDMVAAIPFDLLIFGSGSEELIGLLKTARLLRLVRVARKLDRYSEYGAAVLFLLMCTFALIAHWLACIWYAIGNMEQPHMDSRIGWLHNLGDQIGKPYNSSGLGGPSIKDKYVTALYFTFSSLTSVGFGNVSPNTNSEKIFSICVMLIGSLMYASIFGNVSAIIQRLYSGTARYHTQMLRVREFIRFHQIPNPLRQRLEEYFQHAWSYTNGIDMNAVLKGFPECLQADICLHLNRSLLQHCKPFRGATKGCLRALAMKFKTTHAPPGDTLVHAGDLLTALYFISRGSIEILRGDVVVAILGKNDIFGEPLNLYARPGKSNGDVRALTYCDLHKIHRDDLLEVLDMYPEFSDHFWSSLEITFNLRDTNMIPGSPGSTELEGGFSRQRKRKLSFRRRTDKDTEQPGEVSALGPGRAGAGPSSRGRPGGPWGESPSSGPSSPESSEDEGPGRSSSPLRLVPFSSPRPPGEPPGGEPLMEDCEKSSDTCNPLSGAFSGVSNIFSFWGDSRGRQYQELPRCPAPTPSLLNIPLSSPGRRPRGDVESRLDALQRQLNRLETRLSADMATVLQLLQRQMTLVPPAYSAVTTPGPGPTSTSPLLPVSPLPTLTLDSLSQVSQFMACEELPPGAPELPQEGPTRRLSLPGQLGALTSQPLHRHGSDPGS

Turning to `Cc1cccc(C)c1[N+](=O)[O-]`, in [1], the activation was 4.67% (inactive) and -8.43% (inactive). Moreover, the max response in [2] was 9.63% and 31.4%; in experiment [8], 18.2% and 6.02%; in experiment [11] it was 3.43% and -1.96%; in experiment [12], -16.7% (inactive) and -18.1% (inactive). Further, the Potency result in experiment [3], in experiment [13] and in [14] was “inactive” in each case. For the same compound, the outcome in [4], in experiment [5], in [6], in [7], in [9] and in experiment [10] was inactive.
For the compound `CC(C)(O)CCC(C)(C)O`, the activation in experiment [1] was -3.83% (inactive); in [17], -3.36% (inactive). Further, the outcome in [15], in [4], in experiment [5], in [9] and in experiment [10] was inactive. In addition, the max response in experiment [8] was -8.68%; in experiment [11] it was -5.49%; in experiment [12], 1.42% (inactive). In addition, the activity change % (negative = inhibition) in [16] was 4.09% (inactive). For the same compound, in [13], the Potency entry is “inactive”.
Regarding `Cc1ccco1`, the activation in experiment [1] is -1.2% (inactive); in [17], 2.07% (inactive); in [18], -0.364% (inactive). Further, the outcome in [15], in experiment [4], in experiment [5], in [6], in experiment [9] and in experiment [10] was inactive. In addition, the results for the max response in [8], in experiment [11] and in experiment [12] were -10.8%, -5.98% and 5.14% (inactive), respectively. For the same compound, the Potency result in experiment [13] is “inactive”.
For the compound `C=Cc1ccccn1`, the activation is -3.05% (inactive) in experiment [1] and -2.17% (inactive) in [17]. The result in experiment [15], in experiment [4], in experiment [5], in experiment [6], in [7] and in experiment [9] was inactive. Besides, in experiment [10], the outcome was inactive. In addition, the results for the max response in experiment [8], in [11] and in experiment [12] were -16.6%, -12.9% and -1.58% (inactive), respectively. Moreover, in [16], the activity change % (negative = inhibition) is -28.4% (inactive).
Take `CC(C)C(C)C`: in [1], the activation is -6.49% (inactive). In addition, the result in experiment [15], in experiment [4], in experiment [5] and in experiment [9] was inactive. For the same compound, the max response in experiment [8] is -13.5%; in experiment [11] it was -13.7%; in experiment [12], -1.83% (inactive). For the same compound, the activity change % (negative = inhibition) in [16] was -4.52% (inactive). Further, the Potency result in experiment [13] is “inactive”.
As to `Cc1cc([N+](=O)[O-])ccc1N`, the activation in [1] was -2.44% (inactive); in experiment [17], -4.49% (inactive); in [18], -0.648% (inactive). The result in experiment [15], in experiment [4], in experiment [5], in experiment [7], in experiment [9] and in experiment [10] was inactive. In addition, the figures for the max response in [8], in experiment [11] and in [12] were -1.24%, -8.79% and 2.58% (inactive), respectively. Besides, in experiment [16], the activity change % (negative = inhibition) is -9.22% (inactive). In addition, the Potency entry in [14] is “inactive”.
For `CCOc1ccccc1N`, the results for the activation in [1], in [17] and in experiment [18] were -6.27% (inactive), -1.62% (inactive) and -1.4% (inactive), respectively. Besides, the result in experiment [15], in experiment [4], in experiment [6], in experiment [7], in [9] and in experiment [10] was inactive. In addition, the max response is 0.0722% in [8] and -5.65% in [11]. The Potency entry in experiment [13] and in experiment [14] was “inactive” each time.
In the case of `Cc1cccc(Br)c1`, the figures for the activation in experiment [1] and in experiment [17] were -2.46% (inactive) and -1.99% (inactive), respectively. Also, the outcome in [15], in [4], in experiment [9] and in [10] was inactive. The results for the max response in [8], in experiment [11] and in experiment [12] were -0.411%, -8.74% and 17.3% (inactive), respectively. Also, the activity change % (negative = inhibition) in [16] was 0.545% (inactive). Moreover, the Potency result in experiment [13] and in experiment [14] was “inactive” throughout.
